In all, about 360,000 compounds went through this assay and about 620 (0.17%) were called active.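 How the source made its calls: active means inhibition above a per-campaign cutoff, the mean of all compounds plus 3 SD (cut at about 60% in these data); inactive means the rest.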 Only a selection was taken, and actives are over-represented in it overall.
target: Nuclear receptor coactivator 3 (Homo sapiens) (UniProt Q9Y6Q9); experiment: NCOA3 GAL4-fusion reporter inhibition – cell-based, luminescence, primary screen (AID 588352); conditions: HEK293 GAL4-SRC3 luciferase reporter, at 3.6 µM, active compounds read high;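 further: 0% = DMSO-treated cells and 100% = gossypol-treated cells at 36 µM; higher means less SRC3-driven luciferase light from the GAL4 reporter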
Sequence (Q9Y6Q9 whole entry, looked up, the tested form may be a part): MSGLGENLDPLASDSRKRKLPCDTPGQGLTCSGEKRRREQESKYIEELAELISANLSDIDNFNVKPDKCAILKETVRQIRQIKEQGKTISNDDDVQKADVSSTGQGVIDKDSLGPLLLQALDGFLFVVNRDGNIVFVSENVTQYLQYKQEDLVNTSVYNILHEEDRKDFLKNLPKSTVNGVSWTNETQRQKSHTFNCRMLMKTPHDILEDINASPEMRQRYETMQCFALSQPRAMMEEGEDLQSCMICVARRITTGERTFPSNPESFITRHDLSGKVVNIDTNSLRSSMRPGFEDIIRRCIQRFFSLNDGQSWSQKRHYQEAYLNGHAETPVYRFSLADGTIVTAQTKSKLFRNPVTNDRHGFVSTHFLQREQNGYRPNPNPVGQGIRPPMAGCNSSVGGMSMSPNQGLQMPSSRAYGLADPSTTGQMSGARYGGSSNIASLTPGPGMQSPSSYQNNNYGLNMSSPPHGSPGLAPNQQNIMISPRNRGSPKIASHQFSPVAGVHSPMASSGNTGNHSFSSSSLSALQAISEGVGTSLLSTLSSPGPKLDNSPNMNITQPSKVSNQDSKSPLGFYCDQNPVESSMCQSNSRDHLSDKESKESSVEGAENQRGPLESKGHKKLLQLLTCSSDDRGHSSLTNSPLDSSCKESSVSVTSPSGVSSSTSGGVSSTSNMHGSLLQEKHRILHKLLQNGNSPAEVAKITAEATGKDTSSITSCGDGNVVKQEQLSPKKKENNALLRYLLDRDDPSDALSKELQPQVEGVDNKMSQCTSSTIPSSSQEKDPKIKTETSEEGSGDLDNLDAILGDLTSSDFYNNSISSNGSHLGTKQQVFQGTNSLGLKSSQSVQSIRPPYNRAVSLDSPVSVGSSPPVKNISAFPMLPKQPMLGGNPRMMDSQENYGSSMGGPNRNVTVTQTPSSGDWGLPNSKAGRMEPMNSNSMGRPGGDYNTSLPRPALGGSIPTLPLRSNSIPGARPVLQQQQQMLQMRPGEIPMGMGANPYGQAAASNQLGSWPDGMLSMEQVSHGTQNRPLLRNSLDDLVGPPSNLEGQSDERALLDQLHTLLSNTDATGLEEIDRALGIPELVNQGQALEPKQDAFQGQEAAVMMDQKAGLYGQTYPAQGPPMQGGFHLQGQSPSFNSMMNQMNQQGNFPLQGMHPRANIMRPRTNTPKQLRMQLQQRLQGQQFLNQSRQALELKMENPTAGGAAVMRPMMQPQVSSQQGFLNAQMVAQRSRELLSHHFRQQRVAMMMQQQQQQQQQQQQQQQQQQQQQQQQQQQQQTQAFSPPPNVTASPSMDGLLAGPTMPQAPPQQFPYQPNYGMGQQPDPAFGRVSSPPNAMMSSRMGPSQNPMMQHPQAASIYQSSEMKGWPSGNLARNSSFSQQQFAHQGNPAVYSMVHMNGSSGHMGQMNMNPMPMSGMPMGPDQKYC

inhibition, inactive:
Cc1cccc(N2C(=O)SC(SC(=Nc3ccccc3)Nc3ccccc3)C2=O)c1 (centres undefined) -7.91%
CC(C)(CSc1nncn1/N=C/c1ccco1)NS(=O)(=O)c1ccc(Cl)cc1 0.37%
Cc1noc(C)c1C(=O)N1CCC1(C)C(=O)NS(=O)(=O)c1ccc(C#N)cc1 (centres undefined) -19.1%
CCNC(=O)NC(=O)C(C)OC(=O)C1CCN(S(=O)(=O)c2ccccc2F)CC1 (centres undefined) 18.3%
COc1cccc(Nc2nnc(SCC(=O)N3CC(C)OC(C)C3)s2)c1 (centres undefined) -8.99%
CC(NC(=O)CCCC1CCCCC1)c1ccc(S(N)(=O)=O)cc1 (centres undefined) 4.7%
Cc1cc(S(=O)(=O)NC2CCCC2)ccc1-n1cnnn1 2.04%
CC(C)(C)OC(=O)NCCCCCNC(=O)c1nc[nH]c1C(=O)NCc1ccccc1 -1.92%
CC(=O)c1c(C)c[nH]c1C 11%
C=CC[C@@H](CC(=O)NCCO)C(=O)N[C@H](C)COC(=O)[C@@H](CC=C)CC(=O)OC(C)(C)C 0.5%
CN(Cc1cccs1)C(=O)CN1C(=O)c2ccccc2S1(=O)=O -22.1%
CCOC1=C2[C@@H](CN(S(=O)(=O)c3ccc(C)cc3)[C@H]2c2ccccc2F)[C@H]2C(=O)N(Cc3ccccc3)C(=O)[C@H]2C1 2.22%
CCCNC(=O)c1ccc(N2CCC3(CC2)CC(c2ccc(Cl)cc2)=NO3)c([N+](=O)[O-])c1 0.35%
Clc1cccc(Cl)c1Cn1nnc(-c2cccs2)n1 -55.9%
CCNC(=O)C1(C)CCCN1C(=O)c1ccc(N(C)C)cc1 (centres undefined) -7.5%
COc1cccc(/C=C(/CC(=O)Nc2ccc(N3CCOCC3)cc2)c2nc3ccccc3s2)c1 7.57%
O=C(NCC1(N2CCCCC2)CCCCC1)c1ccc(NS(=O)(=O)c2ccc(F)cc2)cc1 -2.32%
CCOC(=O)c1c(C)n(C)c2ccc(OC)c(NC(=O)CN3CCC4(CC3)OCCO4)c12 6.95%
Cc1cc(C)nc(SCc2nnc(SCC(=O)OC3CCCCC3)o2)n1 -10.7%
Cc1c(CN2CCC(CO)(CCOc3ccccc3)CC2)[nH]c2ccc(Cl)cc12 -36.5%
Cn1c(CC(=O)Nc2ccc(F)cc2)nnc1SCC(=O)NC1CCCCC1 -3.83%
CCn1ncc(CNC(=O)C2(C)CC2(Br)Br)c1C (centres undefined) -0.54%
Cc1nc2nc(COc3ccccc3)[nH]n2c(=O)c1Cc1ccccc1 -32.6%
Cc1c(NC(=O)COC(=O)/C=C/c2cccc(F)c2)c(=O)n(-c2ccccc2)n1C -6.79%
COc1cccc(OC)c1C(=O)OCC(=O)/C(C#N)=C(\C)N 7.58%
O=S(=O)(Cc1nnnn1-c1ccc(Br)cc1)c1ccc(F)cc1 -7.02%
CN(C)c1ccc(NC(=O)c2ccncc2)c2ccccc12 1.55%
Brc1c(CSc2nncc3ccccc23)nc2ccccn12 -11.5%
CN(C(=O)Nc1ccc(Cl)cc1)n1cnc2ccccc2c1=O -6.25%
CCOC(=O)c1[nH]cnc1C(=O)NC1CCCCC1 -23%
CC1CCCC(C)N1C(=O)COC(=O)COc1ccccc1C#N (centres undefined) 13.1%
CN(CC(=O)Nc1ccc(C(N)=O)cc1)S(=O)(=O)c1ccc2c(c1)OCCO2 -5.47%
COCc1cc(=O)n2[nH]c(C)c(-c3ccccc3)c2n1 3.15%
FC(F)(F)c1cc(C(F)(F)F)c2ccc(N3CCN(c4ccccc4)CC3)nc2n1 1.84%
Clc1ccc(-c2nnc(-c3ccccc3)nc2N2CCSCC2)cc1 5.59%
CCc1nc2ccc(C(=O)NC3CCN(Cc4ccccc4)CC3)cn2c1N(C)CCN1CCOCC1 14.3%
COc1cccc(OCc2cc(/C=N/NC(=O)c3nc(Cl)c(Cl)c(N)c3Cl)ccc2OC)c1 -12.8%
Cc1ccc(NC(=O)CCC(=O)N/N=C/c2ccco2)c(C)c1 16.4%
CC(Sc1nnc(Cc2ccc([N+](=O)[O-])cc2)o1)C(N)=O (centres undefined) -2.53%
C=CCN(c1ccc(Cl)cc1)S(=O)(=O)c1cccc(C(=O)OCC(=O)N(C)C)c1 16.1%
COc1cc(OC)cc(-c2c(-c3ccc(F)cc3)c3cc(-c4ccc5cc[nH]c5c4)ccc3n2C)c1 7.21%
COc1cc(OC)cc(-c2c(-c3cccs3)c3cc(-c4ccc(OC)cc4F)ccc3n2C)c1 -12.6%
O=C(C1=C(O)C(=O)N(CCOCCO)C1c1ccccn1)c1cccs1 (centres undefined) 3.48%
COc1ccc(C(=O)Nc2ccc(C3(C#N)CCCC3)cc2)cc1OC -41%
O=C(CSc1nnc(-c2ccc([N+](=O)[O-])cc2)o1)Nc1ccccn1 -82%
CC/C(C)=N/Nc1nc2sc3c(c2c(=O)[nH]1)CC(C)(C)OC3 -4.5%
CCc1c(O)nc(SCC(=O)Nc2ccccc2)n(C(C)CC)c1=O (centres undefined) -6.38%
Cc1cc(C)n(C(=O)c2ccc(C)c(S(=O)(=O)N3CCOCC3)c2)n1 12.7%
CN(C)S(=O)(=O)c1ccc(Oc2ccc(S(=O)(=O)N(C)C)cc2)cc1 25.9%
O=C(Cc1ccc(S(=O)(=O)N2CCOCC2)s1)Nc1ccc(Br)c(C(F)(F)F)c1 4.75%
CCc1nc2ccc(C(=O)NCc3ccc(OC)cc3)cn2c1N(CC)Cc1cccc(Br)c1 0.61%
Cc1ccsc1C1C(C#N)=C(N)OC2=C1C(=O)CC(C)C2 (centres undefined) -1.41%
O=C(CCNS(=O)(=O)c1ccccc1)NCCSc1ccc(Br)cc1 -5.67%
COc1cc(NC(=S)N2CCCC(C)C2)cc(OC)c1OC (centres undefined) 8.3%
CC(=O)NN=C(C)c1ccc(NC(=O)C2CC2)cc1 0.05%
Cc1ccc(C(=O)NNC(=O)OC(C)(C)C)c(Cl)c1 -22.3%
O=C(N/N=C/c1ccccc1O)/C(=C/c1ccccc1)CCO 43.6%
COc1ccc(NC(=S)N2N=CCC2c2ccccc2)cc1 (centres undefined) -88%
CCCCNC(=O)C1CCCNC1=O (centres undefined) 12.3%
COc1cccc2cc(C(=O)NCc3ccc(C)cc3)c(=N)oc12 14.3%
CC(C)CC[n+]1ccn(C2=C([O-])c3ccccc3C(=O)/C2=N\S(=O)(=O)c2ccccc2)c1 -4.74%
C[C@@H]1CN([C@H](C)CO)C(=O)c2cc(-c3ccc(F)cc3)cnc2O[C@H]1CN(C)C(=O)c1ccc(F)cc1 -2.15%
N#Cc1ccccc1S(=O)(=O)N1CCN(C(=O)c2cc(-c3ccccc3)nn2-c2ccccc2)CC1 4.59%
FC(F)(F)c1cccc(-c2nc(COc3ccc(Cl)cc3Cl)no2)c1 12.2%
Cc1ccc(C)c(S(=O)(=O)N2CC(=O)Nc3ccccc32)c1 22.6%
Cn1sc(=O)c2cc(S(=O)(=O)NC3CC3)ccc21 3.57%
COc1ccc(-c2nc(N)ncc2-c2ccc(Cl)cc2)c(O)c1 1.54%
Cc1c(C(=O)c2cccc([N+](=O)[O-])c2)c2ccccn2c1CCC#N 26.8%
Cc1nc2ccccc2n1CC(O)c1ccccc1 (centres undefined) -14%
CCCCn1c(N)c(N(CCC(C)C)C(=O)CC2OC(=O)c3ccccc32)c(=O)[nH]c1=O (centres undefined) 12.2%
Nc1cccc2c1C(=O)N(Cc1nnc(-c3ccccc3Br)o1)C2=O 7.44%
CC(C)[C@H](NC(=O)N1CC(=O)Nc2ccccc21)C(=O)N[C@@H](Cc1c[nH]c2ccccc12)C(=O)O 11.1%
Cc1nc(CNS(=O)(=O)c2ccc(Oc3ccccc3)cc2)cs1 13.4%
COCc1ccc(C(=O)NC2CC(C)(C)Cc3c2cnn3-c2ccc(C)cc2)o1 (centres undefined) 16.3%
Cc1ccc(C(c2sc3nc(C)nn3c2O)N2CCN(c3ccccc3)CC2)cc1 (centres undefined) -21.5%
CNS(=O)(=O)c1ccc(N2CCCC2=O)c([N+](=O)[O-])c1 0.16%
COCCn1cnc2c1c(=O)n(CC(=O)NN)c(=O)n2Cc1ccccc1 1.62%

inhibition, active:
O=C(NN=Cc1ccccc1O)NN=Cc1ccccc1O 64.5%
COC(=O)Cc1[nH]n(-c2nc3ccccc3s2)c(=O)c1C(C)=Nc1ccc(OC)cc1 86.7%
COc1ccc(C(=O)Nc2ccccc2C(=O)N/N=C/c2ccc(O)c(OC)c2)cc1 69.8%
Cc1ccsc1C(=O)OCC(=O)c1cc(C)n(CC2CCCO2)c1C (centres undefined) 80.6%
COc1ccc2c(c1)c(=Cc1ccc(N(C)C)cc1)c1cc(-c3ccccc3)[n+](C)n12 72.6%
CC[C@H]1CN2CCc3cc(OC)c(OC)cc3[C@@H]2C[C@@H]1C[C@H]1NCCc2cc(OC)c(OC)cc21 94.6%
N=c1c2c(-c3ccccc3)c(-c3ccccc3)n(Cc3ccccc3)c2ncn1CCCO 62.7%
COc1ccc(Nc2ncnc3ccc(Br)cc23)c(OC)c1 82%
O=C(Nc1ccon1)c1nc[nH]c1C(=O)NCc1ccccc1 63%
O=C(OC12CC3CC(CC(C3)C1)C2)c1ccc(NCc2cc(O)ccc2O)cc1 74.5%
O=C(CC(O)(C(F)(F)F)C(F)(F)F)Nc1ccc(Cl)c(Cl)c1 80%
CC1(C)CC(N2CCN(C(c3ccccc3)c3ccccc3)CC2)=CC(=[N+]2CCCCC2)C1 80%

Source: PubChem BioAssay AID588352 (The Scripps Research Institute Molecular Screening Center, 2011)
